High-throughput results from PubChem BioAssay.
Most compounds without a hit are left out; they make up all but 1.9% or so of the library.
LDHA inh: qHTS assay for inhibitors of human lactate dehydrogenase; 480,000 tested, 0.15% active; purified LDHA, NADH/diaphorase-resazurin fluorescence; hits give low values; activity change, % (values are at about 110 or 230 µM); in the data active = activity change below about -30%; inconclusive = mostly about -25% to -30%;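 note: plate controls were DMSO wells for no effect and wells without enzyme for full effect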
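Remaining NADH was detected by diaphorase (0.133 mg/mL) converting 37 µM resazurin to fluorescent resorufin, read at 0 and 20 minutes. The preceding 5-minute room-temperature reaction used 2 nM LDHA, 0.2 mM sodium pyruvate and 0.06 mM NADH at pH 7.4.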
Abeta rescue: qHTS for compounds that reverse cellular toxicity of Amyloid beta (A-beta) peptide in yeast: Primary Screen; AID 1347071, 2019; Potency, µM (doses to about 46.1 µM), most hits filed as activators; 410,000 tested, 0.063% active; yeast expressing A-beta42, growth rescue, OD600, 48 h; response scale: 0% DMSO, 100% iron-clioquinol control; note: potency is the fitted concentration of half-maximal effect; nearly all actives have a fitted effect of over 55% in size
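Yeast A-beta toxicity model in growth medium with pinned compounds, 48 h at 30 C; growth read as absorbance at 600 nm. Normalized to FeCl3/clioquinol equimolar mix (positive) and DMSO (negative).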
aSyn yeast inh: qHTS of alpha-syn Inhibitors; Yeast expressing alpha-synuclein, growth rescue, BacTiter-Glo, 24 h; Potency, µM (titrated, usually from 46.1 µM), without a hit: top-dose growth rescue (activation), most hits filed as activators; 370,000 tested, 0.14% active; note: potency is the fitted concentration of half-maximal effect; % of control where 0% means no effect; nearly all actives have a fitted effect of over 65% in size
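Rescue of yeast growth: cells expressing toxic alpha-synuclein, induced in galactose at OD600 0.02, incubated with compound 24 h at 30 C. ATP luminescence quantified growth; inhibitors of toxicity appear as activators.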
TDP-43 yeast inh: qHTS of TDP-43 Inhibitors. TDP-43 expressing yeast growth rescue, BacTiter-Glo, 24 h. Potency, µM (series often up to 46.1 µM), for the others: top-dose growth rescue (activation), usual class: activators. 410,000 tested, 1.8% active. AID 652104, 2013; note: potency is the fitted concentration of half-maximal effect; % of control where 0% means no effect; nearly all actives have a fitted effect of over 50% in size
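Readout is BacTiter-Glo luminescence of cell growth, so inhibitors register as activators. TDP-43-expressing yeast at OD600=0.02 in galactose medium, after raffinose pregrowth to mid-log, were incubated with compound for 24 hr at 30 deg C.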
FUS yeast rescue: qHTS for Suppressors of FUS Proteinopathy: Primary screen using FUS-linked yeast assay; 390,000 tested, 0.24% active; Potency, µM (series often up to 76.6 µM), hits mostly activators; S. cerevisiae FUS-expressing, growth rescue, OD600, 24 h;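 note: potency is the fitted concentration of half-maximal effect; plate controls were DMSO vehicle for no effect and reference control for full effect; nearly all actives have a fitted effect of over 55% in size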
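Yeast FUS proteinopathy model; galactose-induced FUS (2%), starting OD 0.005. Cpds in dilution series, 24hr, 30C, 99% humidity. Abs 600 nm growth. Pos ctrl CP55940 (top 92uM final); neg ctrl DMSO.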
PTHR1 agonist: qHTS for PTHR1 Agonists: Primary Screen; Parathyroid hormone/parathyroid hormone-related peptide receptor (Homo sapiens), Q03431; HEK293 GP2 PTHR1 cells, GloSensor cAMP luminescence, 1 h; Potency, µM (doses to about 115 µM), for inactives: top-dose activation, hits mostly activators; 410,000 tested, 0.075% active; AID 743266, 2014; note: potency is the fitted concentration of half-maximal effect; nearly all actives have a fitted effect of over 55% in size
Target sequence (Q03431 whole entry, looked up): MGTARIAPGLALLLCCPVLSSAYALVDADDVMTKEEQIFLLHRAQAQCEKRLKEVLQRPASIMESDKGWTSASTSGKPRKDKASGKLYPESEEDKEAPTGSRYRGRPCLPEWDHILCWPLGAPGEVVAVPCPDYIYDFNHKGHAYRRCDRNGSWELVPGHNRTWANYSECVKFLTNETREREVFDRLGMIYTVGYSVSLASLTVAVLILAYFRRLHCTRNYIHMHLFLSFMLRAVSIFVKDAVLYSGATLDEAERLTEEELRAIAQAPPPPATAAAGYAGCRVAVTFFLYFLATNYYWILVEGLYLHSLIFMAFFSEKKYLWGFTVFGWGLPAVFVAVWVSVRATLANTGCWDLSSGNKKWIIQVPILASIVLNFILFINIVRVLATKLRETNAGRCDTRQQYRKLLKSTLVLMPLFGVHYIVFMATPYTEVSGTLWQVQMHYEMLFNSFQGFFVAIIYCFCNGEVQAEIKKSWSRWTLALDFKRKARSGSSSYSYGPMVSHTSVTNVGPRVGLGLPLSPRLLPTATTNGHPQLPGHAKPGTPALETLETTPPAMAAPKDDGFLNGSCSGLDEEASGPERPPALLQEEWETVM
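HEK-293-derived GP2 cells expressing PTHR1 and a GloSensor cAMP reporter, 3,000/well, plated overnight, given luciferin plus IBMX (each 0.5 mM as added) for 1 h at 37 °C, then compound for 1 h at 37 °C. Luminescence was read after 15 min at room temperature.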
The depositor's hits bear a star; i = inactive; ? = inconclusive; nt = no result shown; [ ] = another dose, or the depositor's remark. Unless noted, calls come from the whole dose curve; as a rule, active = well fitted curve in the direction sought with a large enough effect; inconclusive = small, poorly fitted or top-dose-only effect, or another doubt; inactive = no such curve, though single readings can be large; an effect the other way counts as inactive or inconclusive.

SMILES | LDHA inh | Abeta rescue | aSyn yeast inh | TDP-43 yeast inh | FUS yeast rescue | PTHR1 agonist
O=C(CCc1ccccc1)N(Cc1cccnc1)c1nc2c(F)cccc2s1 | -5 | i | nt | 16µM* | i | -25%
O=C1c2ccccc2C(=O)N1CCc1csc(-c2ccccc2)n1 | -2 | i | ? | 13µM* | i | -74%[57.5 µM]
Cc1cccc(CS(=O)CCC(=O)Nc2ccccc2)c1 (stereo not given) | -10 | nt | nt | nt | nt | nt
Cc1nc(SCc2cn3cccc(C)c3n2)c2ccccc2n1 | 14 | nt | nt | nt | nt | nt
O=C(Nc1ccc2oc(-c3cccnc3)nc2c1)c1cc(Cl)ccc1Cl | -10 | nt | nt | nt | nt | nt
S=C(NCc1ccccc1)N1CCc2ccccc2C1 | -4 | i | 3% | 11µM* | i | -31%
O=C(c1ccccc1)n1ccn(-c2ccccc2)c1=S | -8 | i | -1% | 11µM* | i | i
Cc1ccccc1CSCCNC(=O)CCSc1ccccc1 | -3 | ? | 18% | 16µM* | i | i
COC(=O)C1=C(N)N(c2ccc(Br)cc2)C2=C(C(=O)CCC2)C1c1ccc(OC)cc1 (stereo not given) | 2 | nt | nt | nt | nt | nt
CN1CCN(S(=O)(=O)c2cccc(C(=O)Nc3cccc4cccnc34)c2)CC1 | 6 | nt | nt | nt | nt | nt
C[C@@H]1CCCCO[C@H](CN(C)Cc2ccc(Cl)c(Cl)c2)[C@H](C)CN([C@@H](C)CO)C(=O)c2cc(NC(=O)Nc3ccc(F)cc3)ccc2O1 | -4 | i | -6% | 0% | 35µM* | -13%
CC1CCN(C(=O)CSc2ccc(-c3cccc([N+](=O)[O-])c3)nn2)CC1 | -6 | i | 7% | ? | i | -45%
COc1ccc(Nc2ncnc3c2cnn3Cc2ccccc2)cc1OC | 4 | i | -8% | -22% | i | i
Cc1ccc(C(=O)N/C(=C\c2ccco2)C(=O)O)cc1 | 11 | nt | nt | nt | nt | nt
O=C(O)CCSc1ccc2ccccc2n1 | 0 | i | 1% | 18µM* | i | i
CC(=O)Oc1ccccc1-c1nc(/C=C/c2ccccc2)no1 | -6 | i | -14% | 18µM* | i | -37%
CCN(CC)S(=O)(=O)c1ccc(C)c(NC(=S)Nc2cc(S(=O)(=O)N(CC)CC)ccc2C)c1 | 10 | nt | nt | nt | nt | nt
COc1ccc(CN(CC2CCC(C(=O)O)CC2)C(=S)Nc2ccccc2C)cc1 (stereo not given) | -8 | i | 2% | -10%[0.397 µM] | i | i
COc1ccc(OC)c(CCNC(=O)C(CCS(C)(=O)=O)N2Cc3ccccc3C2=O)c1 (stereo not given) | -5 | nt | nt | nt | nt | nt
O=C(N/N=C/c1ccccn1)c1cc(-c2ccc3ccccc3c2)n[nH]1 | -34* | i | 9% | 17% | nt | -70%
O=C(Nc1ccc2oc(-c3ccc(Br)cc3)nc2c1)c1ccc2c(c1)OCO2 | -1 | nt | nt | nt | nt | nt
Cc1cccc(OCC(=O)N2CCN(c3nnc(-c4ccccc4)c4ccccc34)CC2)c1 | 0 | ? | 2% | 25µM* | i | -47%
Cc1cc(C)c(C)c(S(=O)(=O)N2CCN(c3ccc(O)cc3)CC2)c1C | 9 | i | 16µM* | ? | i | i
CCC(=O)N1CCc2cc(S(=O)(=O)NC(CC(C)C)C(=O)NCc3cccc(OC)c3)ccc21 (stereo not given) | -31* | i | nt | 16% | i | i
CS(=O)(=O)c1ccc(-c2cccc(NC(=O)COc3ccc(Cl)cc3)c2)nn1 | -2 | i | -12% | -12% | i | ?
SMILES | LDHA inh | Abeta rescue | aSyn yeast inh | TDP-43 yeast inh | FUS yeast rescue | PTHR1 agonist
O=C(C1CCCCC1)N(Cc1cccnc1)c1nc2c(Cl)cccc2s1 | -5 | nt | nt | nt | nt | nt
O=C(Nc1ccc(Cl)cc1)c1ccc2ncsc2c1 | -1 | i | -19% | -7% | i | -93%
Cc1cccc2c(C(=O)N3CCN(C(=O)c4ccco4)CC3)cc(-c3cccc(Br)c3)nc12 | -4 | i | 11% | 28µM* | i | -35%
S=C(NCc1ccco1)Nc1ccc(Br)cc1 | 3 | nt | nt | nt | nt | nt
Cc1ccc(N=Nc2ccc(O)c(/C=N\NC(=O)c3ccc(N)cc3)c2)cc1C | -9 | i | -1% | -19% | 1.1µM* | -33%
Cc1ccc(-c2c(C(=O)N3CCN(c4cccc(C)c4)C(C)C3)oc(=O)c3ccccc23)cc1 (stereo not given) | -13 | i | nt | 14µM* | i | -30%
Nc1ccc(C#Cc2ccc3c(=O)c4ccccc4oc3c2)cc1 | -2 | i | -1% | 35µM* | i | -48%
COc1ccc(C(=O)CCl)cc1Br | 1 | nt | nt | nt | nt | nt
Cc1ccc(NC(=O)CN2CCN(C(=O)CN(C)Cc3cnn(-c4ccccc4)c3)CC2)cc1 | 11 | nt | nt | nt | nt | nt
COc1ccc(/C(O)=C/C(=O)C(=O)NNC(=O)c2ccccc2)cc1 | 10 | i | 19% | -49% | i | i
COc1ccc(NC(=O)c2cc(-c3cc(F)ccc3OC)n[nH]2)cc1OC | -4 | i | -2% | 35µM* | i | -4%
COc1ccc(C2c3[nH]c4ccccc4c3C[C@H]3C(=O)N(c4ccccc4C(=O)N4CCC(C(=O)O)CC4)C(=O)N23)cc1 (stereo not given in full) | -8 | i | 0% | 7% | 22µM* | -43%
O=C1NC2(CCCC2)C(=O)N1Cc1coc(-c2cccc(Cl)c2)n1 | 2 | nt | nt | nt | nt | nt
COc1ccc(NC(=O)CSc2nnc(-c3ccncc3)n2-n2cccc2)cc1 | 7 | nt | nt | nt | nt | nt
CSCCCNC(=S)NCc1ccccn1 | -5 | nt | nt | nt | nt | nt
CC(=O)Nc1ccc(NC(=O)C2C3C=CC(C3)C2C(=O)O)cc1 (stereo not given) | -8 | i | 0% | 15% | i | i
CC1(OC(=O)c2ccco2)C(=O)C=C2C=C(C3CC3)OC=C2C1=O (stereo not given) | 10 | i | -12% | 11µM* | i | -12%
O=C(CCn1c(-c2ccccc2)cc2ccccc21)N1CCN(CCO)CC1 | -19 | nt | nt | nt | nt | nt
Nc1nnnn1NCc1cc(Cl)ccc1OCc1ccc(Cl)cc1Cl | -17 | nt | nt | nt | nt | nt
COc1cc(/C=C/C2=Nc3ccccc3SC(C)(C)C2)ccc1O | 18 | nt | nt | nt | nt | nt
COc1ccc(CN(CC2CCC(C(=O)O)CC2)C(=S)Nc2cc(C)ccc2C)cc1 (stereo not given) | -4 | i | 10% | 22µM* | i | -31%
